According to PubChem BioAssay AID588511 (Johns Hopkins Ion Channel Center, 2011):
In all, about 310,000 compounds went through this assay and about 3,600 (1.2%) were called active.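 Rule for the calls: active = ratio plate-corrected score three or more library SD toward inhibition, starting fluorescence score within five deviations; inactive = the rest.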 This excerpt belongs to a sample that is enriched for actives.

These molecules were tested against Anoctamin-1 (Mus musculus) (UniProt Q8BHY3) (assay: blockers of mouse ANO1 Ca-activated Cl channel – cell-based, HTS, primary screen (AID 588511;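 for normalized B-score (activity score, 25-100; higher = stronger inhibition): score derived from kinetic fluorescence span divided by baseline fluorescence per well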)). Conditions: HEK293 TMEM16A/YFP iodide influx fluorescence, ionomycin; at 10 µM.
Anoctamin-1 (Mus musculus), sequence (Q8BHY3 whole entry, looked up): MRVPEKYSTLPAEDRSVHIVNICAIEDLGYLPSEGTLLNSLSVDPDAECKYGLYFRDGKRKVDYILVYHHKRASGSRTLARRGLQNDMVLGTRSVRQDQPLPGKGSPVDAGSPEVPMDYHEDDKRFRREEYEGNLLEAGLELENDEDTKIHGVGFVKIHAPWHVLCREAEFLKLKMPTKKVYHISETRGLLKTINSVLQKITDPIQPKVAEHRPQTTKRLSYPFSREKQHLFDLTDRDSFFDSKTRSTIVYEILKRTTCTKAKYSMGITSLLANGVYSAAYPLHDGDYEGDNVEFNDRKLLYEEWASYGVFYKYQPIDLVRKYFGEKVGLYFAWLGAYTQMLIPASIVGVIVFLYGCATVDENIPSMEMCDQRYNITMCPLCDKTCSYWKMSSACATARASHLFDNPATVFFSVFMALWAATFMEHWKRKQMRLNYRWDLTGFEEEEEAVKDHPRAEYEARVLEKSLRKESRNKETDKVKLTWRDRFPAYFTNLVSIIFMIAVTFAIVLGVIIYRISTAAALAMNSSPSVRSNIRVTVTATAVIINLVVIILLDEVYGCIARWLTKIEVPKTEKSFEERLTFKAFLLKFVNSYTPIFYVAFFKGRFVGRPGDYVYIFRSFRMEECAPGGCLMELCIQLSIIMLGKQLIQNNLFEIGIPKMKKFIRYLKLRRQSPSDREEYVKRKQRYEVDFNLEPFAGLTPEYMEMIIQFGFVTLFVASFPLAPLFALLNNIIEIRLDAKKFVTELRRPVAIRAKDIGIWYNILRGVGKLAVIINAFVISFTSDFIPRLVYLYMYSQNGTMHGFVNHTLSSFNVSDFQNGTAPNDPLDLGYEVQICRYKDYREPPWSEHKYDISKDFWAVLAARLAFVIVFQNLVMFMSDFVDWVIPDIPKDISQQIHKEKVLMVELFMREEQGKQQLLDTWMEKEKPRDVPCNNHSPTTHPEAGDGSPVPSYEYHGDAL
For `CCCCCCCCCCCCn1ccc(=N)cc1`, the normalized B-score (activity score, 25-100; higher = stronger inhibition) was 25 (active).
With `CCN(CC)C(=O)c1ccc(NC(=O)c2sccc2-c2ccccc2)cc1` the normalized B-score (activity score, 25-100; higher = stronger inhibition) was “inactive”.
`CCN(CC)P(=O)(Oc1cccc(C)c1)N(CC)CC` was tested, and the normalized B-score (activity score, 25-100; higher = stronger inhibition) was “inactive”.
With `CCN(CC)C(=O)c1ccc(NC(=O)c2cc(-n3cnnc3)ccc2Cl)cc1` the normalized B-score (activity score, 25-100; higher = stronger inhibition) was 100 (active).
`c1ccc(CCNC2CCCCCC2)cc1` was tested, and the normalized B-score (activity score, 25-100; higher = stronger inhibition) was “inactive”.
In the case of `COc1ccccc1NC(=O)N1C[C@@H]2C[C@@H](C1)c1cccc(=O)n1C2`, the normalized B-score (activity score, 25-100; higher = stronger inhibition) is reported as “inactive”.
`CCOC(=O)C1CN(C)CCC1=O` (stereo not given) was tested, and the normalized B-score (activity score, 25-100; higher = stronger inhibition) was “inactive”.
With `Nc1ccc(C(=O)N/N=C2/CN3CCC2CC3)cc1` the normalized B-score (activity score, 25-100; higher = stronger inhibition) was “inactive”.
With `CCCCCn1c(=O)c(C(=O)NCc2ccccc2)c(O)c2ccccc21` the normalized B-score (activity score, 25-100; higher = stronger inhibition) was “inactive”.
For `COc1ccc(-c2nn(CCC#N)cc2C(=O)Nc2ccc(C(C)=O)cc2)cc1`, the normalized B-score (activity score, 25-100; higher = stronger inhibition) was “inactive”.
With `COc1ccc(-n2c(-c3ccccc3)nc3ccccc3c2=O)cc1` the normalized B-score (activity score, 25-100; higher = stronger inhibition) was “inactive”.
In the case of `CCOc1cccc(=NC2CCCCC2)c2c(C)[nH]c(C)c12`, the normalized B-score (activity score, 25-100; higher = stronger inhibition) is reported as 25 (active).
`Cc1ccc(P(=S)(c2ccc(C)o2)N2CCOCC2)o1` was tested, and the normalized B-score (activity score, 25-100; higher = stronger inhibition) was “inactive”.
With `CCCCn1c(=O)c(C(=O)Nc2ccccc2Cl)c(O)c2ccccc21` the normalized B-score (activity score, 25-100; higher = stronger inhibition) was “inactive”.
With `O=C(Cn1c(=O)n(CC2CS2)c2ccccc21)N1CCCCC1` (stereo not given) the normalized B-score (activity score, 25-100; higher = stronger inhibition) was “inactive”.
In the case of `CN(C)S(=O)(=O)c1cc(C(=O)N2CCC(C(=O)O)(c3ccccc3)CC2)ccc1Cl`, the normalized B-score (activity score, 25-100; higher = stronger inhibition) is reported as “inactive”.
`CC1(C)C(c2ccccc2)=NC(c2cccnc2)=[N+]1[O-]` was tested, and the normalized B-score (activity score, 25-100; higher = stronger inhibition) was “inactive”.
In the case of `CCCCCn1c(=O)c(C(=O)NCc2ccccn2)c(O)c2ccccc21`, the normalized B-score (activity score, 25-100; higher = stronger inhibition) is reported as 25 (active).
With `O=c1[nH]c(=O)n(-c2ccccc2)c(O)c1C=NC12CN3CN(CN(C3)C1)C2` the normalized B-score (activity score, 25-100; higher = stronger inhibition) was “inactive”.
For `O=[N+]([O-])c1ccc(C2C3C(c4ccccc4)=NC4(CCCCC4)N32)cc1` (stereo not given), the normalized B-score (activity score, 25-100; higher = stronger inhibition) was “inactive”.
